Some test systems named below: DU-145 prostate; K-562 leukemia; MALME-3M melanoma; MDA-MB-231 breast; RXF 393 renal; SF-268 CNS; SF-295 CNS; SF-539 CNS; UACC-257 melanoma; M14 melanoma.
Holding throughout (assay): NCI-60 one-dose screen, 48 h (100 = growth as untreated, 0 = no growth, -100 = all killed)
What all share (conditions): 10 µM unless noted

The panel holds about 83,000 compounds, 20% with a hit somewhere; the sample as a whole holds those more often.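 The endpoint reported here, percent growth, reads 100 for growth as untreated, 0 for no net growth and -100 for all cells dead.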 A number with no mark means an inactive call. Activity calls are given as the source filed them. Rule for the calls: active = growth percent below 10; inactive = the rest.

Consider `O=C(CBr)OCc1ccc([N+](=O)[O-])o1`, for which the growth in the experiment with DU-145 prostate was 108%; with K-562 leukemia it was 111%; in the experiment with MALME-3M melanoma, 107%; in the experiment on MDA-MB-231 breast it was 101%; in the experiment with RXF 393 renal, 94.8%; in the experiment on SF-268 CNS, 88.6%. Moreover, the values for the growth in the experiment with SF-295 CNS, in the experiment with SF-539 CNS and with UACC-257 melanoma were 96.5%, 103% and 88.5%, respectively.

As for `O=C1Nc2ccccc2/C1=C/c1cn(CC(O)Cn2cc(/C=C3\C(=O)Nc4ccccc43)c3ccccc32)c2ccccc12` (stereo not given), the growth in the experiment with DU-145 prostate is -90.5% (active); in the experiment on K-562 leukemia, -16.7% (active); in the experiment on MALME-3M melanoma, -76.1% (active); in the experiment on MDA-MB-231 breast, -79.9% (active); in the experiment on RXF 393 renal it was -90.8% (active); in the experiment on SF-268 CNS, -62% (active). The growth is -84.7% (active) in the experiment with SF-295 CNS, -77.7% (active) in the experiment with SF-539 CNS and -50.9% (active) in the experiment with UACC-257 melanoma.

Consider `O=C(N/N=C/c1coc2ccccc2c1=O)c1cc2oc(-c3ccccc3)cc2[nH]1`, for which the growth was 93.8% in the experiment with DU-145 prostate; 82.6% with K-562 leukemia; -5.98% (active) with MALME-3M melanoma; 96.8% in the experiment on MDA-MB-231 breast; 82% in the experiment with RXF 393 renal; 96.2% in the experiment on SF-268 CNS. The values for the growth in the experiment with SF-295 CNS, in the experiment with SF-539 CNS and in the experiment with UACC-257 melanoma were 103%, 89.8% and 118%, respectively.

In the case of `CN(CCC#N)c1ccc(/C=C(\C#N)c2cccc(C(F)(F)F)c2)cc1`, the growth with DU-145 prostate was 82.5%; with K-562 leukemia, 21%; in the experiment on MALME-3M melanoma, 58.2%; in the experiment with MDA-MB-231 breast, 58.8%; with RXF 393 renal, 71.7%; in the experiment with SF-268 CNS, 81.7%. For the same molecule, the values for the growth in the experiment with SF-295 CNS and in the experiment on SF-539 CNS were 95.8% and 68%, respectively.

Regarding `CC[n+]1c(C)ccc2cc(C)ccc21`, the growth was 126% in the experiment with DU-145 prostate; 91.2% in the experiment with K-562 leukemia; 131% in the experiment with MALME-3M melanoma; 91.7% with MDA-MB-231 breast; 111% with RXF 393 renal; 102% in the experiment on SF-268 CNS. Moreover, the growth is 119% in the experiment with SF-295 CNS, 110% with SF-539 CNS and 105% in the experiment with UACC-257 melanoma.

On to `CC(=O)OC1/C=C\CC/C=C\C1` (stereo not given), for which the growth with DU-145 prostate is 113%; in the experiment on K-562 leukemia, 110%; in the experiment with MALME-3M melanoma, 108%; in the experiment on MDA-MB-231 breast, 111%; in the experiment with RXF 393 renal, 110%; with SF-268 CNS, 107%. The growth in the experiment with SF-295 CNS was 97.3%; with SF-539 CNS, 93.1%; with UACC-257 melanoma, 108%.

With `N=C(N)c1ccc(-c2ccc(-c3ccc(Cl)cc3)s2)s1`, the growth in the experiment on DU-145 prostate is -87.8% (active); with K-562 leukemia, -45.8% (active); in the experiment with MALME-3M melanoma, -29.9% (active); with MDA-MB-231 breast, -80.5% (active); in the experiment with RXF 393 renal it was -85% (active); in the experiment with SF-268 CNS, -68.6% (active). For the same molecule, the growth in the experiment with SF-295 CNS was -68.8% (active); in the experiment with SF-539 CNS, -86.7% (active); in the experiment on UACC-257 melanoma, -37.7% (active).

With `CCCC(=O)NNc1[nH]c(-c2ccc(OC)cc2)cc1C(=O)OCC`, the growth is 104% in the experiment on DU-145 prostate; 49.1% with K-562 leukemia; 52% with MALME-3M melanoma; 87.4% with MDA-MB-231 breast; 107% in the experiment with RXF 393 renal; 118% with SF-268 CNS. Further, the growth is 93.7% in the experiment with SF-295 CNS, 92.7% with SF-539 CNS and 105% in the experiment with UACC-257 melanoma.

Regarding `CC1(C)CC(=O)C2=C(C1)Oc1nc(N)c(C#N)c(N)c1C2c1ccc(F)cc1` (stereo not given), the growth in the experiment on DU-145 prostate is 95.7%; in the experiment on K-562 leukemia, 85.9%; in the experiment with MALME-3M melanoma it was 117%; with MDA-MB-231 breast, 88.7%; in the experiment on RXF 393 renal, -1.27% (active); in the experiment on SF-268 CNS, 117%. The growth in the experiment with SF-295 CNS was 110%; in the experiment with SF-539 CNS it was 86.9%; in the experiment with UACC-257 melanoma, 94.8%.

With `COc1ccc2c(c1)cn1c3ccc(O)cc3[nH]c(=O)c21`, the growth is 15.4% with DU-145 prostate; -5.1% (active) in the experiment on K-562 leukemia; 62.5% in the experiment on MALME-3M melanoma; 25.5% in the experiment on MDA-MB-231 breast; -3.01% (active) in the experiment on RXF 393 renal; 16.9% with SF-268 CNS. For the same molecule, the values for the growth with SF-295 CNS, in the experiment on SF-539 CNS and in the experiment on UACC-257 melanoma were 22.5%, -4.58% (active) and 51.4%, respectively.

On to `Oc1ccc(Br)cc1/C=N/NC(=S)NC12CC3CC(CC(C3)C1)C2`, for which the growth in the experiment on DU-145 prostate was 9.26% (active); in the experiment on K-562 leukemia, 0.99% (active); in the experiment with MALME-3M melanoma, 17.6%; in the experiment on MDA-MB-231 breast, -4.61% (active); with RXF 393 renal it was -15.6% (active); in the experiment on SF-268 CNS it was 8.34% (active). The growth with SF-295 CNS is 17%; with SF-539 CNS, 36.7%; with UACC-257 melanoma it was 26.1%.

With `C[C@H]1C[C@@H](n2cnc3c(N)nccc32)[C@H](O)[C@@H]1O`, the growth in the experiment on DU-145 prostate was 84%; in the experiment with K-562 leukemia, 69.6%; with MALME-3M melanoma it was 110%; with MDA-MB-231 breast, 89.9%; in the experiment with RXF 393 renal, 7.03% (active); in the experiment on SF-268 CNS, 97.9%. Moreover, the growth is 96.5% with SF-295 CNS, 67.9% in the experiment with SF-539 CNS and 89.3% in the experiment with UACC-257 melanoma.

On to `O=S(=O)(O)CCI`, for which the growth with DU-145 prostate is 112%; in the experiment with K-562 leukemia, 112%; in the experiment on MALME-3M melanoma it was 113%; in the experiment with MDA-MB-231 breast, 104%; with RXF 393 renal it was 98.8%; in the experiment on SF-268 CNS, 104%. Besides, the growth with SF-295 CNS was 105%; in the experiment with SF-539 CNS, 102%; with UACC-257 melanoma, 113%.

As for `O=CN/N=C/c1ccc(Cl)c([N+](=O)[O-])c1`, the growth is 24.5% in the experiment with DU-145 prostate; 15.4% in the experiment with K-562 leukemia; 30% in the experiment with MALME-3M melanoma; 43.9% with MDA-MB-231 breast; 40.1% in the experiment with RXF 393 renal; 21.5% with SF-268 CNS. For the same molecule, the growth with SF-295 CNS was 3.88% (active); with SF-539 CNS, 22.2%; with UACC-257 melanoma, 18.2%; with M14 melanoma, 29%.

In the case of `FC(F)(F)c1cccc(-c2[nH]ncc2-c2nnnn2-c2ccccc2)c1`, the growth in the experiment with DU-145 prostate is 76.1%; with K-562 leukemia, 11.8%; with MALME-3M melanoma, 61.6%; with MDA-MB-231 breast, 41%; in the experiment on RXF 393 renal it was -20.4% (active); with SF-268 CNS, 66.4%. The growth was 56.7% in the experiment on SF-295 CNS, 63.9% with SF-539 CNS and 48.4% in the experiment with UACC-257 melanoma.

Source of the values: PubChem BioAssay (NCI).
